Assay results from PubChem BioAssay AID1347423 (Functional Genomics Laboratory (NCATS/FGL), 2020).
The whole screen tested about 52,000 sequences, of which about 210 (0.4%) were called active. This excerpt belongs to a sample that is enriched for actives. Values without a mark were called inactive.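 The calls were made as follows: active = gene whose silencing raises cell survival under the drug, median off-target-corrected z-score across its silencing RNAs 2 or more; inactive = the rest.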

Assay: Resistance to Poly (ADP-Ribose) Polymerase inhibitor: Gene Identification via Genome-wide siRNA Screen
Conditions: mouse BRCA2 R2336H ES cells, olaparib, CellTiter-Glo viability; stronger effect = higher value
Procedure, shortened: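 Mouse BRCA2 R2336H ES cells were reverse-transfected with siRNA (20 nM final), treated at 48 h with 500 nM olaparib, and read by CellTiter-Glo after 72 h. Scores: MAD-based z per siRNA, median per gene, seed off-target correction.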
In the case of “GGAAACAACGGAUCCAAAATT against Plcb3”, the z-score was 2.47 (active). Work on GCUAGAACAGCAAAAAAAATT against Scgb3a1 yielded a z-score of 0.00969. For CCUAUGUCAUCAUUGGAGUTT against 2310005G13Rik, the z-score was 0.537. GGACUUGUCUUUGACACGCTT against Nt5c2 gave a z-score of 2.18. With GGCAUUCUUAUAAAGAAACTT against Ube2q the z-score was 3.88. In the case of GGACGGACAUUUAUGACCCTT against Cpsf3, the z-score was -0.072. Work on CCCUAGAAUGGGAAUGUCATT against C030022K24Rik yielded a z-score of 0.313. “GCCGGUUUCAGUUAAAGAGTT against Pccb” gave a z-score of 2.26. GCAUUCGGCUGAGAAGAUGTT against Foxb2 gave a z-score of -1.8. With GCUACAAGCGAUAUAUUCCTT against Jak1 the z-score was 2.92 (active). With CCGGCAACAUGCGUGAAUUTT against Trpv4 the z-score was -0.769. “CCCUUGUGAUGUGGUGAAGTT against Slc25a22” showed a z-score of -1.58. In the case of GGUCCUCUAAAGAAUAAAGTT against Ela3b, the z-score was 0.513 (active). For “GCUGGUGUCAUUAGACAGUTT against Npc1l1”, the z-score was -0.302. In the case of GGUCACUGUUUCCCUAGACTT against Prss33, the z-score was -0.494 (active). In the case of GGUCUCAAUCAGAGUUACATT against D430030K24Rik, the z-score was 1.08 (active). For “GGGCAGAGUGAUGUUGUCATT against Gsdmdc1”, the z-score was -1.93. For GGCAUCCGUGUGUCUCUAGTT against 5730457F11Rik, the z-score was -2.13 (active). For “GGUGAUAUUAUACAUUCACTT against Rnd1”, the z-score was 0.43. Work on “GCCCUCAGGUGGUUCUUAATT against C030036P15Rik” yielded a z-score of -1.76. In the case of GCACACCCAAUGCUCUAAGTT against Mare, the z-score was 0.284. Work on GGUUUCCAUGGUAACGUGGTT against Tns yielded a z-score of 1.17. For GCAACAGGUUAGCGAAACCTT against Bid3, the z-score was 0.43 (active). For GGCGAAUUAUUGAAAACGUTT against Actr8, the z-score was 3.41 (active). “GGGCACCUAUUCAGAUACCTT against Mtap2” gave a z-score of 0.64. Sequence “GUACGUCAUGGGUCACUUCTT against Pomc1” has a z-score of -0.0856. With GGCAUUUUUCUUCUCCAAATT against Clns1a the z-score was -0.934. For GGUCUCCACCUCCAUAUCCTT against Slc15a3, the z-score was 0.715. Work on GGAGAACUGUCAGAACGAGTT against Gpx2 yielded a z-score of -2.7. With “GGGAAGUCACUGAAGCCUGTT against Akr7a5” the z-score was -0.538. For GGCAAAGUGAUAUUUUCAATT against Slc6a12, the z-score was 1.85 (active). For GGAGCAAAUCCAGAGCAACTT against Actr8, the z-score was 2.88 (active). In the case of “CCCAGAACUAUUCAACACUTT against Sema4g”, the z-score was 1.4. Sequence “GGCUCCACCAAAGCCUGUUTT against 2310066N05Rik” has a z-score of -2.31. With GCUACUGAGUUAUAGAAAGTT against Olfr1316 the z-score was 0.323. GGAAGUAGAGACAGGAGGATT against AF119384 gave a z-score of 1.25. For GGAUGAUUUCCAGAGAGUATT against Rdh5, the z-score was -1.33. In the case of GAGAAUCCAGAACUCCAAUTT against Olfr952, the z-score was -0.963. Work on “GCGACUACUUAGACACUUUTT against 4732481H14Rik” yielded a z-score of -1.94. “GCCACCUUGUUUCUCGAACTT against 1810008A18Rik” gave a z-score of 0.925. In the case of GGAUAGCUGCCAACACUACTT against BC048937, the z-score was -0.0419. “GGAAGUCCGUUUUUAAGAATT against 4732429I09Rik” gave a z-score of -0.792. For CGAGUUCGGUAUGAGUGGATT against Clptm1, the z-score was -1.24. For “CCCAUACUAAAAUUGUUGATT against Adam29”, the z-score was 2.32 (active). In the case of “CCUCCACUUACUUUGGGUGTT against Cic”, the z-score was 1.48 (active). For GCCUUCAAAUGAAGGAAGGTT against Olfr699, the z-score was -0.519. Sequence GGGCUAUGUGCUCUUUUGUTT against Edg6 has a z-score of 0.487. CCUGCACAGGAUAAUUAUGTT against Zfp426 showed a z-score of 1.21. With CGAUGUUUUCAUGAACGACTT against 0610012D17Rik the z-score was 0.421. Sequence GCACAGUGGAUGCAAUCAGTT against Btbd1 has a z-score of 0.346. For “GCAUGAAAACACGUUUGGGTT against Hdac11”, the z-score was 0.768. In the case of “GGAGAAAAGGAUGUUGUUATT against 2310005P05Rik”, the z-score was 2.57. With “GAUUCCACGCCAAUUCAUCTT against Ccl3” the z-score was -1.53. Sequence CCUGAAAAAAUUUAUCGCCTT against Rnf3 has a z-score of -0.169. With “GGAAACCAGACUUUCCCUATT against V1ra5” the z-score was -0.806. With CCAUCAAGAGGUAUAAUCUTT against A930017E24Rik the z-score was -2.24. For “GGAGAUGAACAAGGACCUATT against Apoa1”, the z-score was 1.02 (active). GGUGAAAGUGAGAAGGAAGTT against 6720460F02Rik gave a z-score of -0.247. With GUUGAGGAUAACAUUGAACTT against MGC102419 the z-score was -0.623. Sequence CGCGGGAUGAAGGAUAUAATT against LOC432589 has a z-score of -2.23. Sequence CCAACUCUGUUACAUUAUGTT against Fshprh1 has a z-score of 0.377. For GGAGCAGUAUAUCCUACAUTT against Olfr510, the z-score was 0.104 (active). For GGACCCUGAAGGAGCUGAATT against Per2, the z-score was -1.32. With GGUCACGUGCAGUUAUAUCTT against Rab32 the z-score was 0.0398. With GGACGAACCUUUAUACCAGTT against Arhgef15 the z-score was -1.21. GGUCAUCUAUCGUGUGCUGTT against Lamb2 showed a z-score of 1.09.
